The experiment concerns the target GST-WRKY1(266-371) (Arabidopsis thaliana, UniProt Q9SI37 266-371). Kind of experiment: universal protein binding microarray (PBM); transcription factors of Arabidopsis thaliana; high values mean tight binding. To be noted: protein: recombinant; tags: GST; dsDNA, one strand shown. The method, boiled down:
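GST-tagged NAC-domain, full-length or DNA-binding-domain proteins were induced in cells, with zinc acetate added for zinc-finger proteins. They were purified on glutathione–Sepharose 4B and quantified by A280 or anti-GST western blot. Each was applied at 200 to 500 nM final, in duplicate, to custom all-10-mer Agilent 4 × 180K arrays made double-stranded by primer extension, with gapped and ungapped 8-mers scored. Binding is the normalised enrichment score (E-score).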
Sequence of GST-WRKY1(266-371) (Q9SI37 266-371): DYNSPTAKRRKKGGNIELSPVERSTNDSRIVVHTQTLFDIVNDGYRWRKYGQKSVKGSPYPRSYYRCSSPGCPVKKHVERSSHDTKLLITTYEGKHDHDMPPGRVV
For GCGTTGAC, the binding signal amounted to 0.488 E-score.
The same measure for GAAGACCA: 0.442 E-score.
Consider CGTTTGAC, for which the binding signal was determined as 0.476 E-score.
With GTAGGTCA, the binding signal was 0.416 E-score.
As for CGAAGTCA, the binding signal was 0.42 E-score.
On to AGTCAATG, for which the binding signal came out at 0.481 E-score.
With GGTGGTCA, the binding signal was determined as 0.43 E-score.
For the sequence CTGACCAC, the binding signal came to 0.41 E-score.
As to GCTGACCA, the binding signal amounted to 0.462 E-score.
For CACGGTCA, the binding signal is 0.44 E-score.
As to GACCAAGA, the binding signal came out at 0.403 E-score.
Turning to GAGTCAAC, the binding signal came out at 0.487 E-score.
For ACTTGACT, the binding signal is 0.456 E-score.
The same measure for CAGTCAGA: 0.404 E-score.
The same measure for GTGTCAAC: 0.404 E-score; for AAAGTCTT: 0.429 E-score; for GAAAAGTC: 0.413 E-score.
The same measure for GAATTGAC: 0.439 E-score; for GTTTGACA: 0.417 E-score; for CCGTTGAC: 0.49 E-score.
Turning to GAAGGTCA, the binding signal was found to be 0.426 E-score.
Regarding TCGTCAAA, the binding signal stood at 0.432 E-score.
Consider GGTCAAGA, for which the binding signal is 0.477 E-score.
CAGTTGAC: the binding signal turned out to be 0.477 E-score.
On to GCAGTCAA, for which the binding signal is 0.478 E-score.
With TGACCCCA, the binding signal is 0.428 E-score.
The same measure for CGTTGACC: 0.496 E-score; for CCGTCAAC: 0.451 E-score; for GAAAGTCA: 0.461 E-score.
For TGACTGCA, the binding signal was 0.413 E-score.
Consider AGTCAGAC, for which the binding signal turned out to be 0.442 E-score.
The same measure for GACTTGAC: 0.458 E-score; for GATTTGAC: 0.464 E-score.
The same measure for GGAAGTCA: 0.429 E-score.
For ATTTGACC, the binding signal turned out to be 0.481 E-score.
With AGGTTGAC, the binding signal worked out at 0.474 E-score.
In the case of AGGTCAAT, the binding signal came out at 0.478 E-score.
Regarding GTTGACGA, the binding signal was determined as 0.453 E-score.
For the sequence CTCGTCAA, the binding signal worked out at 0.424 E-score.
